Common to all, as to experiment: qHTS profiling for inhibitors of Plasmodium falciparum proliferation (AID 504749); further: nearly all actives have a fitted effect of over 60% in size
What all share (details): P. falciparum in erythrocytes, SYBR Green DNA, 72 h; series mostly up to 28.7 µM

One test deals with CP269. Put shortly: (§1)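 Infected RBCs, 0.3% parasitemia/2.5% Hct final; cpd 72 h, 37 C, 5% CO2; lysis buffer with saponin/triton/SYBR Green I, o/n RT dark; FI 485/535; norm. to artemisinin (0.29 uM) and DMSO.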
Another test relates to CP286. Put shortly: as §1
In a further test the test system is CP291. The gist of the method:
as §1

Another test concerns CP297. The gist of the method:
as §1

The next test deals with CP305. Put shortly:
as §1

The subject of another test is CP315. The gist of the method:
as §1

The next test has as its system CP325. Put shortly:
as §1

In a further test the test system is CP329. Put shortly:
as §1

The next test concerns CP335. The gist of the method: as §1
The next test concerns DFO2036. The gist of the method: as §1
The next test concerns DIV14. The gist of the method:
as §1

In another test the test system is DIV17. The gist of the method: as §1
The subject of the next test is DIV30. Put shortly: as §1
For the next test, the system named is Dd2. Put shortly: as §1
The test system of another test is ECU. Put shortly:
as §1

The subject of another test is FAB9. Put shortly:
as §1

Another test relates to GB4. The gist of the method: as §1
The next test concerns HB3. Put shortly:
as §1

Another test deals with ICS. The gist of the method: as §1
The test system of the next test is JCK. Put shortly:
as §1

Inconclusive results are not listed. Calls of active or inactive are those of the source. The call rests on the fitted dose curve; in most records, active means well fitted inhibition curve with a large enough effect; inconclusive means small, poorly fitted or top-dose-only effect; inactive means flat fitted curve, though single readings scatter.
Potency means the concentration at half of the fitted maximal effect.

For `Cc1cc(O)cc2c1O[C@](C)(CCC[C@H](C)CCC[C@H](C)CCCC(C)C)CC2`, the Potency entry in the test with CP269, with CP286, in the test on CP291, in the test on CP297, in the test with CP305 and with CP315 was “inactive” each time. Moreover, the Potency result in the test on CP325, with CP329, in the test on CP335, in the test on DFO2036, in the test on DIV14 and in the test with DIV17 was “inactive” each time. Further, the Potency entry in the test with DIV30, with Dd2, with ECU, in the test with FAB9, in the test on GB4 and in the test with HB3 was “inactive” in each case. The Potency result with JCK was “inactive”. Further, the Potency in the test on ICS is 8.91 µM (active).
Take `C[C@@H]1CN(c2c(F)c(F)c3c(=O)c(C(=O)O)cn(C4CC4)c3c2F)C[C@H](C)N1`: the Potency entry with CP269, in the test with CP286, in the test with CP291, in the test with CP297, in the test with CP305 and in the test on CP315 was “inactive” throughout. Also, the Potency result in the test on CP325, with CP329, in the test with CP335, in the test with DFO2036, in the test on DIV14 and in the test on DIV17 was “inactive” throughout. Also, the Potency result with DIV30, in the test on Dd2, in the test with ECU, in the test with FAB9, in the test on GB4 and in the test with HB3 was “inactive” throughout. Moreover, the Potency result with ICS and with JCK was “inactive” in each case.
Regarding `CCN(CC)CCSC(=O)C(c1ccccc1)c1ccccc1`, the Potency result with CP269, in the test with CP286, in the test with CP291, in the test on CP297, with CP305 and with CP315 was “inactive” in each case. Also, the Potency entry in the test with CP325, in the test with CP329, in the test on CP335, in the test with DFO2036, with DIV14 and in the test with DIV17 was “inactive” throughout. Moreover, the Potency entry in the test with DIV30, in the test with Dd2, in the test on ECU, with FAB9, in the test on GB4 and in the test with HB3 was “inactive” in each case. The Potency result in the test with ICS and in the test on JCK was “inactive” in each case.
With `[O-][n+]1cccc(CO)c1`, the Potency entry with CP269, in the test with CP286, with CP291, with CP297, in the test with CP305 and in the test on CP315 was “inactive” each time. For the same compound, the Potency result in the test with CP325, in the test with CP329, with CP335, in the test on DFO2036, in the test with DIV14 and in the test with DIV17 was “inactive” each time. The Potency result with DIV30, in the test on Dd2, in the test on ECU, in the test on FAB9, with GB4 and in the test on HB3 was “inactive” in each case. In addition, the Potency entry in the test on ICS and with JCK was “inactive” in each case.
With `CC(=O)Nc1ccc(/C=N/NC(N)=S)cc1`, the Potency result with CP269, in the test on CP286, in the test with CP291, in the test on CP297, in the test with CP305 and with CP315 was “inactive” in each case. For the same compound, the Potency entry in the test with CP325, in the test on CP329, in the test with CP335, in the test with DFO2036, in the test on DIV14 and in the test on DIV17 was “inactive” in each case. Further, the Potency entry in the test on DIV30, with Dd2, in the test on ECU, in the test on FAB9, in the test with GB4 and with HB3 was “inactive” throughout. Also, the Potency entry in the test with ICS and with JCK was “inactive” in each case.
As for `NS(=O)(=O)c1cc2c(cc1Cl)NC(CSCc1ccccc1)=NS2(=O)=O`, the Potency entry in the test with CP269, with CP286, with CP291, with CP297, with CP305 and with CP315 was “inactive” throughout. Moreover, the Potency entry in the test with CP325, in the test with CP329, in the test on CP335, in the test on DFO2036, in the test with DIV14 and in the test with DIV17 was “inactive” each time. In addition, the Potency entry in the test with DIV30, in the test on Dd2, with ECU, with FAB9, with GB4 and in the test on HB3 was “inactive” throughout. In addition, the Potency entry in the test with ICS and with JCK was “inactive” each time.
Turning to `COc1ccc(S(=O)(=O)Nc2nnc(CC(C)C)s2)cc1`, the Potency entry in the test on CP269, in the test with CP286, in the test on CP291, in the test with CP297, in the test on CP305 and in the test on CP315 was “inactive” in each case. Further, the Potency result in the test with CP325, with CP329, with CP335, in the test on DFO2036, in the test with DIV14 and in the test with DIV17 was “inactive” each time. Moreover, the Potency result in the test on DIV30, in the test with Dd2, in the test on ECU, in the test on FAB9, with GB4 and in the test on HB3 was “inactive” each time. For the same compound, the Potency result in the test with ICS and in the test on JCK was “inactive” each time.
With `CCC(=O)c1ccc(O)cc1`, the Potency result in the test on CP269, in the test with CP286, with CP291, with CP297, in the test with CP305 and in the test on CP315 was “inactive” in each case. Besides, the Potency result with CP325, in the test on CP329, in the test on CP335, with DFO2036, with DIV14 and with DIV17 was “inactive” in each case. Further, the Potency result in the test on DIV30, in the test on Dd2, with ECU, with FAB9, in the test with GB4 and with HB3 was “inactive” in each case. Moreover, the Potency entry in the test with ICS and in the test with JCK was “inactive” throughout.
Take `CCC(=O)Nc1ccc(O)cc1`: the Potency result in the test on CP269, in the test on CP286, with CP291, in the test with CP297, in the test on CP305 and in the test with CP315 was “inactive” in each case. In addition, the Potency result with CP325, with CP329, with CP335, in the test with DFO2036, in the test on DIV14 and with DIV17 was “inactive” in each case. For the same compound, the Potency entry in the test on DIV30, in the test with Dd2, in the test on ECU, in the test with FAB9, in the test on GB4 and with HB3 was “inactive” in each case. Besides, the Potency entry with ICS and with JCK was “inactive” in each case.
On to `O=C1OC(OC(=O)c2cccnc2Nc2cccc(C(F)(F)F)c2)c2ccccc21` (stereo not given), for which the Potency result with CP269, with CP286, with CP291, in the test on CP297, in the test on CP305 and in the test on CP315 was “inactive” in each case. Moreover, the Potency result in the test on CP325, with CP329, in the test on CP335, in the test on DFO2036, in the test with DIV14 and in the test on DIV17 was “inactive” throughout. The Potency entry in the test with DIV30, with Dd2, in the test with ECU, in the test on FAB9, in the test on GB4 and with HB3 was “inactive” throughout. The Potency entry in the test with ICS and in the test with JCK was “inactive” each time.
As for `COc1ccc2c(c1)C(=O)N(CCc1ccc(S(=O)(=O)NC(=O)NC3CCCCC3)cc1)C(=O)C2(C)C`, the Potency result in the test on CP269, in the test with CP286, in the test with CP291, in the test on CP297, with CP305 and in the test with CP315 was “inactive” throughout. The Potency entry in the test on CP325, in the test on CP329, with CP335, in the test on DFO2036, with DIV14 and with DIV17 was “inactive” in each case. The Potency result in the test on DIV30, in the test with Dd2, in the test on ECU, in the test on FAB9, in the test on GB4 and in the test on HB3 was “inactive” in each case. Besides, the Potency result in the test on ICS and with JCK was “inactive” each time.
On to `NC(=O)NNc1ccccc1`, for which the Potency result with CP269, in the test on CP286, in the test with CP291, with CP297, with CP305 and in the test on CP315 was “inactive” each time. Further, the Potency result in the test with CP325, with CP329, in the test with CP335, in the test on DFO2036, in the test with DIV14 and with DIV17 was “inactive” in each case. Also, the Potency result in the test on DIV30, with Dd2, with ECU, with FAB9, in the test on GB4 and with HB3 was “inactive” in each case. The Potency entry in the test with ICS and with JCK was “inactive” in each case.
Consider `Nc1ccc(S(=O)(=O)Nc2ccccc2)cc1`, for which the Potency entry with CP269, in the test with CP286, in the test with CP291, with CP297, in the test with CP305 and with CP315 was “inactive” throughout. For the same compound, the Potency entry in the test with CP325, in the test on CP329, in the test with CP335, in the test on DFO2036, with DIV14 and with DIV17 was “inactive” each time. The Potency entry in the test with DIV30, with Dd2, with ECU, in the test on FAB9, in the test on GB4 and in the test with HB3 was “inactive” each time. The Potency result in the test on ICS and in the test with JCK was “inactive” in each case.

The values are drawn from PubChem BioAssay (NCATS).
